The values that follow come from ChEMBL document CHEMBL1961873, “Compounds: GSK PKIS; Assays: Nanosyn kinase panel” (2012).

Experiment [1] has as its target T1, Tyrosine-protein kinase receptor TYRO3 (Homo sapiens) (UniProt Q06418).
T1 sequence (whole entry): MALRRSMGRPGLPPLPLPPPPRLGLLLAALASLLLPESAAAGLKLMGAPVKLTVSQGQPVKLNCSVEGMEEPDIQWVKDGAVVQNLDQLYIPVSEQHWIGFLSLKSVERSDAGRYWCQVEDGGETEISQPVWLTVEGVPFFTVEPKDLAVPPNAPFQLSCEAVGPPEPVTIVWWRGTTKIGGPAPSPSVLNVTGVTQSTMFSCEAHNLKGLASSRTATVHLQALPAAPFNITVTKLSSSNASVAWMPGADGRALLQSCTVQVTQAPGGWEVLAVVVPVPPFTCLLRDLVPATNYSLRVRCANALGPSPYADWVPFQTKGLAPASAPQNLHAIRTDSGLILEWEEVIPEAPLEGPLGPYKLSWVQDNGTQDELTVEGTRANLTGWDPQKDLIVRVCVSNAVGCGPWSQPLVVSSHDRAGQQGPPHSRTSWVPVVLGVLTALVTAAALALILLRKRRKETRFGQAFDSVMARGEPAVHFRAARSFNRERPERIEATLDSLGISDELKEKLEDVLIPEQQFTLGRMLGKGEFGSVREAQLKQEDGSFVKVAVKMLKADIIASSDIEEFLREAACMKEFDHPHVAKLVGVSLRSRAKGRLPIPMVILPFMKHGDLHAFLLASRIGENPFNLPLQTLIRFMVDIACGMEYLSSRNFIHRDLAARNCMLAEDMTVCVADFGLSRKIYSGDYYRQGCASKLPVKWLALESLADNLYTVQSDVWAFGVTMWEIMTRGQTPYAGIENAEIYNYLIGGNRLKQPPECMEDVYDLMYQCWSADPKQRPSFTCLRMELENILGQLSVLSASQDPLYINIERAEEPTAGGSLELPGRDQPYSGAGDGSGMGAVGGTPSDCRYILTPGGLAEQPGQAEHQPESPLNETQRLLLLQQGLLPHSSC
As to conditions: at 1 µM.

In experiment [2] the target is Tyrosine-protein kinase Yes (Homo sapiens) (UniProt P07947). The conditions noted are these: at 0.1 µM.
For experiment [3] the target is unchanged. The conditions noted are these: at 1 µM.
Experiment [4] addresses T2, Tyrosine-protein kinase ZAP-70 (Homo sapiens) (UniProt P43403).
T2 sequence (whole entry): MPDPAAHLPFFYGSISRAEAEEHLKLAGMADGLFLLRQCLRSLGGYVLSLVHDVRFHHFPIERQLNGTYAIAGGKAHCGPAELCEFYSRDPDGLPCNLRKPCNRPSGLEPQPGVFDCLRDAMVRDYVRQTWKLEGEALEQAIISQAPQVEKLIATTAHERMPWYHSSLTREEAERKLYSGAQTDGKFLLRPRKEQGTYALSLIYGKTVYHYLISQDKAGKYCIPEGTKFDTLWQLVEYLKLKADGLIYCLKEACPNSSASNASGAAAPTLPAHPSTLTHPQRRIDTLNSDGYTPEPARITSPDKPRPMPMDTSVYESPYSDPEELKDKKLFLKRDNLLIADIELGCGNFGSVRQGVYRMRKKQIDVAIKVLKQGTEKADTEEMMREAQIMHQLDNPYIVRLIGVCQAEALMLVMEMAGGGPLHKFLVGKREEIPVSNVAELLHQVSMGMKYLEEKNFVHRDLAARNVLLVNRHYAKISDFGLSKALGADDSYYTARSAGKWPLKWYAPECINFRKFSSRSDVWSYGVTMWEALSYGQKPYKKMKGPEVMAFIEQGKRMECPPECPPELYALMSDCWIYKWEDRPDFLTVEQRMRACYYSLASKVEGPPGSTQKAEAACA
As to conditions: at 0.1 µM.

Experiment [5] has as its target T2, Tyrosine-protein kinase ZAP-70 (Homo sapiens). As to conditions: at 1 µM.
Experiment [6] deals with Serine/threonine-protein kinase B-raf (Homo sapiens) (UniProt P15056). The conditions noted are these: at 0.1 µM.
Experiment [7] has the same target. The conditions noted are these: at 1 µM.
The test system of experiment [8] is Serine/threonine-protein kinase B-raf (Homo sapiens), P15056 [V600E]. The conditions noted are these: at 0.1 µM.
Experiment [9] shares this test system. The conditions noted are these: at 1 µM.
In experiment [10] the target is RAF proto-oncogene serine/threonine-protein kinase (Homo sapiens) (UniProt P04049). The conditions noted are these: at 0.1 µM.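 Note: values are mean CRAF kinase inhibition from profiling of the GSK Published Kinase Inhibitor Set.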

The structures appear in SMILES notation.

Serine/threonine-protein kinase B-raf (Homo sapiens), sequence (P15056 whole entry): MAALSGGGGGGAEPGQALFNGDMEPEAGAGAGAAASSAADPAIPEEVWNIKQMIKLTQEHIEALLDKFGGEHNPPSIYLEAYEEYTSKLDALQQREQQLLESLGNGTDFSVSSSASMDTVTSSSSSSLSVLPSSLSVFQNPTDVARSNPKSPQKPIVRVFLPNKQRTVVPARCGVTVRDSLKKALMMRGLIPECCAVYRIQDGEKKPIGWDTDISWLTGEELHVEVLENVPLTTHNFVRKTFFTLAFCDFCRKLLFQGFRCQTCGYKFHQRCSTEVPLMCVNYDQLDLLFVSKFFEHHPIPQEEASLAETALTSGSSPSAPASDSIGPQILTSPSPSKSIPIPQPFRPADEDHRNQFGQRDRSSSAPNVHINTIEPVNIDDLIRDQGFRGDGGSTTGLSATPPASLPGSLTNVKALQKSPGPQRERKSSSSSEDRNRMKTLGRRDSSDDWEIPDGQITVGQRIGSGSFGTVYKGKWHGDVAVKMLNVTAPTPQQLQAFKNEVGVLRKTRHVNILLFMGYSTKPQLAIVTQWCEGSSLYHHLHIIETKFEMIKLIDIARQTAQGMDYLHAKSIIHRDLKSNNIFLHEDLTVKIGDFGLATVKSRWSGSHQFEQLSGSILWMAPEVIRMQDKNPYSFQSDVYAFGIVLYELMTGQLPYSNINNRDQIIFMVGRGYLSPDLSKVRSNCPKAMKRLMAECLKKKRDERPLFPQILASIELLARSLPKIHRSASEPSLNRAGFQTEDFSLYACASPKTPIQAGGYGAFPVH
RAF proto-oncogene serine/threonine-protein kinase (Homo sapiens), sequence (P04049 whole entry): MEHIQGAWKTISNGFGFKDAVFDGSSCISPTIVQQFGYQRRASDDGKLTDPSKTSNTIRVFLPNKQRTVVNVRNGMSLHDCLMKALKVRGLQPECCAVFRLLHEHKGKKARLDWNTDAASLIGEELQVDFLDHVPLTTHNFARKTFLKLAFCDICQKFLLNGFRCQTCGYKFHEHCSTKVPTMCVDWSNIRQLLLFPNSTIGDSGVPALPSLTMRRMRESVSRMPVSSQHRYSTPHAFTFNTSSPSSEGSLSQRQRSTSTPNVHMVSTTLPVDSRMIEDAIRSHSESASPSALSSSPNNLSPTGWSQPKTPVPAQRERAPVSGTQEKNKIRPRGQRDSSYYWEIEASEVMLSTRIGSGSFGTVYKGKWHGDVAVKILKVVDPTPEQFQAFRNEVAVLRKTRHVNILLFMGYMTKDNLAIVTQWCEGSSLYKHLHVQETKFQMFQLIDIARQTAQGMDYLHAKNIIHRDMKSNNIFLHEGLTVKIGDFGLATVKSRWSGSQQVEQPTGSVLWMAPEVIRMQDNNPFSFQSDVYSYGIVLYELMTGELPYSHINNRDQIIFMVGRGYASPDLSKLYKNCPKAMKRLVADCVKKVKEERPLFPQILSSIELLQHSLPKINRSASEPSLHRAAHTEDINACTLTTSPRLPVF
Serine/threonine-protein kinase B-raf (Homo sapiens), P15056 [V600E], sequence (P15056 whole entry V600E): as the sequence (P15056 whole entry) above, with V600E counted along it
Tyrosine-protein kinase Yes (Homo sapiens), sequence (P07947 2-543 limits assumed): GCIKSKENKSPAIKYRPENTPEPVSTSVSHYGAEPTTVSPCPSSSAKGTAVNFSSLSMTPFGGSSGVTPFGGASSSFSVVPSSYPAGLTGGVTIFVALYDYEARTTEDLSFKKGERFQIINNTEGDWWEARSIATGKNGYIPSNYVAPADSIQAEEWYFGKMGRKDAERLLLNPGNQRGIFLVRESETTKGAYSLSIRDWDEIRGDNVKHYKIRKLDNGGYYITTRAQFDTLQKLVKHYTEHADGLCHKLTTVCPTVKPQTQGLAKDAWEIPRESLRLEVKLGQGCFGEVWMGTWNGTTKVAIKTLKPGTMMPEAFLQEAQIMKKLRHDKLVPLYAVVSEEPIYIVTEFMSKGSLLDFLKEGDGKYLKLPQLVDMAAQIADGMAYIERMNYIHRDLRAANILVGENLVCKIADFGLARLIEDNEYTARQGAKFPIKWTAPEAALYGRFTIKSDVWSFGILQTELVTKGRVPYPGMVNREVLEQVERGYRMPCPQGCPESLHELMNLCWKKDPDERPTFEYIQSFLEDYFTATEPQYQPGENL

For the compound `COc1ccc(-c2ccncc2)cc1C(N)=O`, the inhibition (commonly the drop in the measured response relative to a control, in per cent) in experiment [1] is 0.74%; in [2] it was -1.44%; in [3], 3.66%; in experiment [4], -0.9%; in [5], 1.01%; in [6] it was 6.32%. The inhibition in [7] is 8.48%; in experiment [8], 5.07%; in [9] it was 5.66%; in experiment [10] it was 1.23%.

For the compound `CCn1c(-c2nonc2N)nc2cncc(C(=O)N3CC[C@H](N)C3)c21`, the inhibition was 6.78% in [1]; 1.84% in experiment [2]; 5.96% in experiment [3]; -1.89% in experiment [4]; -1.69% in experiment [5]; 6.39% in experiment [6]. Also, the inhibition came out at 7.03% in experiment [7], 7.1% in experiment [8], 6.82% in experiment [9] and 12.6% in [10].

On to `COc1cccc(-n2ncc3c(N/N=C/c4cccc(F)c4)ncnc32)c1`, for which the inhibition in experiment [1] is 8.11%; in [2], 6.17%; in [3], 31%; in [4], -0.37%; in experiment [5], -0.02%; in experiment [6] it was 4.04%. For the same compound, the inhibition in [7] was 5.91%; in [8], 3.95%; in [9] it was 5.71%; in experiment [10], 0.69%.

On to `CCc1cccc(NC(=O)Nc2ccc(Oc3ccc4nc(NC(=O)OC)[nH]c4c3)cc2)c1`, for which the inhibition in experiment [1] was 21.4%; in experiment [2], 0.83%; in [3], -1.93%; in [4], 0.4%; in experiment [5], -1.32%; in [6], 9.12%. The inhibition was 12.2% in experiment [7], 9.23% in experiment [8], 13.8% in [9] and -5.43% in [10].

Regarding `Nc1nc(-c2ccccn2)c(-c2ccc3ncccc3n2)s1`, the inhibition is 2.67% in [1]; -0.44% in [2]; 0.23% in experiment [3]; 0.82% in experiment [4]; 0.6% in experiment [5]; 3.55% in experiment [6]. Besides, the inhibition in [7] was found to be 7.22%; in experiment [8] it was 3.63%; in experiment [9], 5.74%; in [10], 2.42%.

As for `CS(=O)(=O)Nc1ccc(N/C=C2\C(=O)Nc3ccccc32)cc1`, the inhibition in [1] was 6.06%; in experiment [2], -1.31%; in experiment [3], 10.4%; in [4] it was -3.14%; in experiment [5], -2.93%; in experiment [6], -2.74%. Besides, the inhibition in [7] is -2.55%; in [8] it was -3.06%; in [9], -2.04%; in [10], -5.04%.

With `COc1ccccc1Nc1ncc(-c2ccccc2)o1`, the inhibition in experiment [1] was found to be 2.12%; in experiment [2] it was 2.01%; in experiment [3], 6.48%; in [4], 0.73%; in experiment [5] it was 4.36%; in experiment [6], 6.58%. Further, the inhibition came out at 7.19% in experiment [7], 4.73% in [8], 3.58% in [9] and 3.32% in experiment [10].

As to `COc1cc(C=NNc2ncnc3c2cnn3-c2ccccc2)ccc1O`, the inhibition in experiment [1] amounted to 33.5%; in [2], 21.5%; in [3] it was 64.9%; in experiment [4] it was 3.12%; in [5], 9.72%; in [6], 2.6%. For the same compound, the inhibition in [7] was 2.66%; in experiment [8], 2.03%; in experiment [9], 2.54%; in experiment [10], -0.56%.

For `O=C1NC(=O)C(N2CCc3ccccc32)=C1c1ccc(Cl)cc1`, the inhibition is 3.19% in experiment [1]; 0.13% in [2]; 1.35% in experiment [3]; 3.14% in experiment [4]; 4.58% in experiment [5]; 6% in experiment [6]. Moreover, the inhibition in [7] amounted to 7.8%; in [8] it was 6.55%; in experiment [9], 6.79%; in experiment [10] it was 0.98%.

For the compound `COc1ccc(-c2coc3ncnc(N)c23)cc1`, the inhibition in experiment [1] was determined as 0.37%; in experiment [2], 1.25%; in [3], 2.89%; in experiment [4], 0.06%; in experiment [5], 4.55%; in experiment [6], 4.66%. For the same compound, the inhibition stood at 7.42% in experiment [7], 6.07% in experiment [8], 6.81% in [9] and 2.99% in experiment [10].

On to `COc1cc2ncn(-c3cc(O[C@H](C)c4ccccc4Cl)c(C(N)=O)s3)c2cc1OC`, for which the inhibition in experiment [1] came out at 37.6%; in experiment [2], 4.24%; in [3], 17.8%; in experiment [4], 2.5%; in experiment [5], 7.57%; in [6], 4.31%. For the same compound, the inhibition in experiment [7] was found to be 3.59%; in experiment [8], 4.51%; in experiment [9], 3.77%; in experiment [10], 1.34%.

As to `CCn1c(-c2nonc2N)nc2cncc(C(=O)N3CCNCC3)c21`, the inhibition in [1] was determined as 2.14%; in experiment [2] it was 2.93%; in experiment [3], 3.85%; in experiment [4] it was 2.85%; in experiment [5] it was 4.99%; in experiment [6] it was 9.15%. For the same compound, the inhibition in experiment [7] was 11.5%; in experiment [8], 6.08%; in [9], 5.58%; in experiment [10], 4.15%.

As for `CCn1c(-c2nonc2N)nc2c(N3CCCC3)nccc21`, the inhibition in [1] is -1.5%; in [2], -4.35%; in [3], 4.6%; in [4], 1.14%; in experiment [5] it was 2.3%; in experiment [6], 0.2%. In addition, the inhibition in experiment [7] was 4.02%; in [8], -2.4%; in [9], -2.63%; in [10] it was -1.29%.

As to `CS(=O)(=O)CCN(CC#N)Cc1ccc(-c2ccc3ncnc(Nc4ccc(OCc5cccc(F)c5)c(Cl)c4)c3c2)o1`, the inhibition in experiment [1] was 2.22%; in [2], -1.67%; in experiment [3] it was 2.4%; in experiment [4], -3.82%; in experiment [5], -0.8%; in experiment [6], 4.46%. Moreover, the inhibition is 1.74% in [7], 1.42% in experiment [8], 2.17% in [9] and 0.21% in experiment [10].

With `CCCN1CCC=C(c2ccc(Nc3nc(Nc4ccccc4C(N)=O)c4cc[nH]c4n3)c(C)c2)C1`, the inhibition in [1] was determined as 9.79%; in experiment [2] it was 1.14%; in experiment [3], 5.4%; in experiment [4] it was 5.54%; in [5] it was 27.4%; in experiment [6], 8.31%. The inhibition in experiment [7] was 33.4%; in [8], 7.56%; in [9], 28.2%; in [10], 5.61%.

Regarding `COc1cc2ncn(-c3cc(OCc4ccccc4C(F)(F)F)c(C(N)=O)s3)c2cc1OC`, the inhibition in experiment [1] was 10.3%; in experiment [2], 1.77%; in experiment [3], 7.91%; in experiment [4], -2.01%; in experiment [5], -1.32%; in experiment [6], 5.82%. Also, the inhibition in experiment [7] worked out at 4.85%; in [8], 3.47%; in experiment [9], 3.52%; in experiment [10] it was 1.99%.
